Measured values reported in PubChem BioAssay (Tox21).
Values joined by “and” are separate entries in the source; they are usually repeats but may differ in a detail not shown here. Equal values may be shown once. Inconclusive results are not listed. Active and inactive are the calls of the source. Unless noted, calls come from the whole dose curve; as a rule, active = well fitted curve in the direction sought with a large enough effect in the repeat runs; inconclusive = weak or mixed curves; inactive = flat fitted curve, though single readings scatter.

Columns and labels:
[1] = qHTS assay to test for compound auto fluorescence at 535 nm (green) in HEK293 cells (AID 720680)
[2] = qHTS assay to test for compound auto fluorescence at 460 nm (blue) in HEK293 cell free culture (AID 720681)
How it was run: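 Compounds were added to cell-free DMEM with 10% FBS and fluorescence read directly. The blue channel used 405 nm excitation and 460 nm emission, with triamterene as the reference fluorophore.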

[3] = qHTS assay to test for compound auto fluorescence at 590 nm (red) in HEK293 cell free culture (AID 720683)
How it was run: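 Cell-free wells of DMEM with 10% FBS received compound, and intrinsic fluorescence was read at excitation/emission 540/590 nm. Values expressed as equivalence to Rose Bengal sodium.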

[4] = qHTS assay to test for compound auto fluorescence at 590 nm (red) in HepG2 cell free culture (AID 720684)
How it was run: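 Rose Bengal sodium served as the reference for red signal. Test compounds were dispensed into serum-containing MEM (10% FBS) without cells, and plates were read at 540/590 nm.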

[5] = qHTS assay to test for compound auto fluorescence at 460 nm (blue) in HepG2 cell free culture (AID 720685)
How it was run: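 Cell-free plates of MEM plus 10% FBS received 23 nL compound or DMSO vehicle; blue-channel (405/460 nm) intensity scored against triamterene as reference fluorophore.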

[6] = qHTS assay to test for compound auto fluorescence at 535 nm (green) in HepG2 cell free culture (AID 720686)
[7] = qHTS assay to test for compound auto fluorescence at 460 nm (blue) in HepG2 cells (AID 720687)
How it was run: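 HepG2 cells in MEM with 10% FBS, attached overnight at 37 C, were exposed to compound or DMSO for 1 hr at 37 C, 5% CO2. Blue fluorescence was read at 405/460 nm, with triamterene as reference fluorophore.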

[8] = target: Glucocorticoid receptor (Homo sapiens) (UniProt P04150); assay: qHTS assay to identify small molecule agonists of the glucocorticoid receptor (GR) signaling pathway (AID 720691; active = well fitted activation curve with a large enough effect in the signal ratio in the repeat runs, not every such curve was filed as active; the % refers to the signal ratio; note: potency is the fitted concentration of half-maximal effect)
How it was run: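 Agonist-mode qHTS in HeLa cells stably expressing a glucocorticoid-response-element beta-lactamase reporter. Fluorescence intensity read with FRET substrate (2 h, room temperature) after 18 h compound treatment at 37 C.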

[9] = target: Glucocorticoid receptor (Homo sapiens) (UniProt P04150); assay: qHTS assay to identify small molecule antagonists of the glucocorticoid receptor (GR) signaling pathway (AID 720692; active = well fitted inhibition curve with a large enough effect in the signal ratio in the repeat runs, not every such curve was filed as active; the % refers to the signal ratio)
How it was run: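 Inhibition of dexamethasone-driven (5 nM final) beta-lactamase expression was measured in GRE-reporter HeLa cells over 18 h at 37C. Fluorescence was read after 2 h with the B/G FRET substrate at room temperature.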

[10] = qHTS assay to test for compound auto fluorescence at 535 nm (green) in HEK293 cell free culture (AID 720682)
How it was run: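 Read-out: 485/535 nm fluorescence intensity, calibrated against fluorescein. Medium only (DMEM + 10% FBS, no cells); test compound or DMSO vehicle added by pintool before plate reading.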
% is set by controls: 0 for no effect and ±100 for the full control effect.

Glucocorticoid receptor (Homo sapiens), sequence (P04150 whole entry, looked up): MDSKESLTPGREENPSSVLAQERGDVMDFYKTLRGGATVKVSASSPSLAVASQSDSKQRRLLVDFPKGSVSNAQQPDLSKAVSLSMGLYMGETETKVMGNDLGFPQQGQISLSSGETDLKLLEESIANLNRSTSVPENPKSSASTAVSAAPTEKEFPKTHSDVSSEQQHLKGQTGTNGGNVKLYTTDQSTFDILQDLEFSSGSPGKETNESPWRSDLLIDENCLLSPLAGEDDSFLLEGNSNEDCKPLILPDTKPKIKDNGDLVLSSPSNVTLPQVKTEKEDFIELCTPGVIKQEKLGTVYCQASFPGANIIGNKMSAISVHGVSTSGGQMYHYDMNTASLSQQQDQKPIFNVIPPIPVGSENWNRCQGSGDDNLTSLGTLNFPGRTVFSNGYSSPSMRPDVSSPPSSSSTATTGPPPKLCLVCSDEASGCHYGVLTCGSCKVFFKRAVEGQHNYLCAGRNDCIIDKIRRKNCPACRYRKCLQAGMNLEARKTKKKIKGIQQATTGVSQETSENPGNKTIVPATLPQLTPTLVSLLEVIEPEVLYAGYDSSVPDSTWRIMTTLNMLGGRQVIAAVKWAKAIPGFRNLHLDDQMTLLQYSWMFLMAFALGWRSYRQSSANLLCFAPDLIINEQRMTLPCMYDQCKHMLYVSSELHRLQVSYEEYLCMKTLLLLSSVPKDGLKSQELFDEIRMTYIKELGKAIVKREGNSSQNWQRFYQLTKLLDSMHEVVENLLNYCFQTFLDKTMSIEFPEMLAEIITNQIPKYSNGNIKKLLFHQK

NC[C@H]1O[C@H](O[C@H]2[C@H](O)[C@@H](O[C@H]3O[C@H](CO)[C@@H](O)[C@H](N)[C@H]3O)[C@H](N)C[C@@H]2N)[C@H](O)[C@@H](O)[C@@H]1O
inactive: fluorescence, % of fluorescein [1] -0.0192% [at 18.6 µM] and 0.0982% [at 3.72 µM] | fluorescence, % of fluorescent control [2] 0.0354% [at 18.6 µM] and -0.129% [at 3.72 µM] | fluorescence, % of fluorescent control [3] 0.0769% [at 18.6 µM] and -0.256% [at 3.72 µM] | fluorescence, % of Rose Bengal [4] -0.276% [at 18.6 µM] and 0.0159% [at 3.72 µM] | fluorescence, % of fluorescent control [5] -0.077% [at 18.6 µM] and 0.036% [at 3.72 µM] | fluorescence, % of fluorescein control [6] -0.0088% [at 18.6 µM] and 0.0013% [at 3.72 µM] | fluorescence, % of fluorescent control [7] 0.0301% [at 18.6 µM] and -0.0315% [at 3.72 µM] | Potency [8] | Potency [9]

CC(=O)OCCc1ccccc1
inactive: outcome [1] | Potency [2] | outcome [3] | outcome [4] | Potency [5] | outcome [6] | Potency [7] | Potency [8]

Oc1ccc2c(c1)OCO2
inactive: outcome [1] | Potency [2] | outcome [3] | outcome [4] | Potency [5] | outcome [6] | Potency [7] | Potency [8]

CCCCc1cc2ccccc2c(OCCN(C)C)n1
active: Potency [8] 1.02 µM
inactive: fluorescence, % of fluorescein [1] -0.0691% [at 18.6 µM] | fluorescence, % of fluorescent control [2] -0.0502% [at 18.6 µM] | fluorescence, % of fluorescent control [3] 0.0019% [at 18.6 µM] | fluorescence, % of Rose Bengal [4] 0.586% [at 18.6 µM] | fluorescence, % of fluorescent control [5] -0.0015% [at 18.6 µM] | fluorescence, % of fluorescein control [6] 0.0394% [at 18.6 µM] | fluorescence, % of fluorescent control [7] -0.0043% [at 18.6 µM]

O=C(O)[C@@H]1[C@H]2C[C@H]3c4[nH]c5ccccc5c4CCN3C[C@@H]2CC[C@@H]1O
inactive: fluorescence, % of fluorescein [1] -0.047% [at 18.6 µM] | fluorescence, % of fluorescent control [2] 4.98% [at 18.6 µM] | fluorescence, % of fluorescent control [3] 0.0861% [at 18.6 µM] | fluorescence, % of Rose Bengal [4] -0.199% [at 18.6 µM] | fluorescence, % of fluorescent control [5] 4.25% [at 18.6 µM] | fluorescence, % of fluorescein control [6] 0.287% [at 18.6 µM] | fluorescence, % of fluorescent control [7] 5.05% [at 18.6 µM] | Potency [8] | Potency [9]

C[Si](C)O[Si](C)(C)O[Si](C)(C)O[Si](C)C
inactive: outcome [1] | Potency [2] | outcome [3] | outcome [4] | Potency [5] | outcome [6] | Potency [8]

CCOC(=O)[C@H](CCc1ccccc1)N[C@H]1CCc2ccccc2N(CC(=O)O)C1=O
inactive: outcome [1] | outcome [10] | outcome [3] | outcome [4] | Potency [5] | outcome [6]

COCCOCCOCCOCCOC
inactive: outcome [1] | Potency [2] | outcome [3] | outcome [4] | Potency [5] | outcome [6] | Potency [7] | Potency [8] | Potency [9]

O=C1[C@H](CC[C@H](O)c2ccc(F)cc2)[C@@H](c2ccc(O)cc2)N1c1ccc(F)cc1
inactive: outcome [1] | Potency [2] | outcome [3] | outcome [4] | Potency [5] | outcome [6] | Potency [7]

COCCO
inactive: outcome [1] | Potency [2] | outcome [3] | outcome [4] | Potency [5] | outcome [6] | Potency [7] | Potency [8] | Potency [9]

C1=Cc2ccccc2C1
inactive: outcome [1] | Potency [2] | outcome [3] | outcome [4] | Potency [5] | outcome [6] | Potency [7]

CC(C)(C)c1ccc(S)cc1
inactive: outcome [1] | Potency [2] | outcome [3] | outcome [4] | Potency [5] | outcome [6] | Potency [7] | Potency [8]

O=C(Cl)c1ccc([N+](=O)[O-])cc1
inactive: outcome [1] | Potency [2] | outcome [3] | outcome [4] | Potency [5] | outcome [6] | Potency [7] | Potency [8] | Potency [9]
